Calls of active or inactive are those of the source.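 The calls were made as follows, unless noted: active = inhibition of the reporter signal at or above 50%; inactive = inhibition below 50%.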
Legend:
[1] = inhibitors of TNFa-induced NFkB p65 translocation, primary screen, imaging, HUVEC, MLSMR starter and 10KST1 sets (AID 438;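 active = inhibition above 20% together with a positive visual image hit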;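 also: compound added about 3h40 before a 20 min TNFalpha stimulation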;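 as to inhibition: signal is the nuclear over cytoplasmic p65 intensity ratio per well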); details: HUVEC TNFa-induced p65 nuclear translocation; cell count: measured here: nuclei count (cytotoxicity indicator), at 2.08 µM; inhibition: at 2 µM, stronger effect = higher value, 0% TNFa-plus-vehicle, 100% no-TNFa wells
[2] = reduction of polyQ htt aggregates in cells – imaging, exon1htt(103Q)mCFP cells, high-content imaging, primary screen (AID 483;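 active = visual image review flags a hit and inhibition of aggregation exceeds 20%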;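 also: compound exposure lasted 3 days before fixation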;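 as to nuclei count: percent of the per-plate median nuclei count of sample wells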); details: exon1htt(103Q)mCFP cell line, aggregate imaging, at 2 µM; inhibition of aggregation: stronger effect = higher value; nuclei count: measured here: cell count, toxicity
[3] = endothelial E-selectin expression blockers – imaging, HUVEC, immunofluorescence, MLSMR starter and 10KST1 sets, primary screen (AID 487;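 active = visually confirmed hit in the image check and inhibition above 20%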;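 as to inhibition: signal is fraction of cell area covered by stained E-selectin grains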;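 as to nuclei count: 100% = median nuclei count of all wells on the same plate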); details: HUVEC TNFalpha-induced E-selectin immunofluorescence imaging, at 2 µM; inhibition: stronger effect = higher value; nuclei count: measured here: cell number, toxicity
[4] = target: Voltage-gated potassium channel subunit beta-2 (Rattus norvegicus) (UniProt P62483); assay: inhibitors of rat Kvbeta2 reductase activity – biochemical, NADPH fluorescence, primary screen (AID 622;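 active = fluorescence slope higher than the sample average by over 3 SD, cut at about -0.22 in these data, passing the limit was not always enough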;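 also: slope of raw intensity against log time taken from 70 to 1610 s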); details: recombinant KvBeta, 4-cyanobenzaldehyde reduction, at 10 µM, stronger effect = higher value
Voltage-gated potassium channel subunit beta-2 (Rattus norvegicus), sequence (P62483 whole entry, looked up): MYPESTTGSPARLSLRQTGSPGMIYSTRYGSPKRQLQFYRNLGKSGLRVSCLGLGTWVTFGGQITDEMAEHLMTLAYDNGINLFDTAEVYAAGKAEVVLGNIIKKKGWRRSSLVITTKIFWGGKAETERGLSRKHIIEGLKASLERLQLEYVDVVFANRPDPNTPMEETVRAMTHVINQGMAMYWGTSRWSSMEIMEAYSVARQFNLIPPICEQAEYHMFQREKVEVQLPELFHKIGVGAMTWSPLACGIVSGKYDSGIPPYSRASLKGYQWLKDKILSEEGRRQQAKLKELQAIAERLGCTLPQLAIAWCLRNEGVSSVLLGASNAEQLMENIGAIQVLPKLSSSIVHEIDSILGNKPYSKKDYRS

[5] = target: Voltage-gated potassium channel subunit beta-2 (Rattus norvegicus) (UniProt P62483); assay: enhancers of rat Kvbeta2 NADPH turnover – biochemical, NADPH fluorescence, primary screen (AID 623;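 active = NADPH fluorescence slope more negative than the mean of all samples by about 3 SD, 99.7% confidence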;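 also: fluorescence intensity change per second fitted from 20 to 320 s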); details: Recombinant KvBeta, NADPH fluorescence decrease slope, 10 min; at 10 µM; stronger effect = lower value
[6] = target: Alpha-2C adrenergic receptor (Homo sapiens) (UniProt P18825); assay: compounds altering alpha2C-coupled GIRK flux – cell-based, HEK293 alpha2C/GIRK1/2, thallium flux, primary screen (AID 624;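 active = fluorescence slope after compound addition differing from the mean of all screened samples at 99.7% confidence, in either direction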;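 also: slope of fluorescence ratio to pre-addition baseline per second over 15 to 24 s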); details: thallium flux BTC fluorescence, at 10 µM, actives lie on both sides
Alpha-2C adrenergic receptor (Homo sapiens), sequence (P18825 whole entry, looked up): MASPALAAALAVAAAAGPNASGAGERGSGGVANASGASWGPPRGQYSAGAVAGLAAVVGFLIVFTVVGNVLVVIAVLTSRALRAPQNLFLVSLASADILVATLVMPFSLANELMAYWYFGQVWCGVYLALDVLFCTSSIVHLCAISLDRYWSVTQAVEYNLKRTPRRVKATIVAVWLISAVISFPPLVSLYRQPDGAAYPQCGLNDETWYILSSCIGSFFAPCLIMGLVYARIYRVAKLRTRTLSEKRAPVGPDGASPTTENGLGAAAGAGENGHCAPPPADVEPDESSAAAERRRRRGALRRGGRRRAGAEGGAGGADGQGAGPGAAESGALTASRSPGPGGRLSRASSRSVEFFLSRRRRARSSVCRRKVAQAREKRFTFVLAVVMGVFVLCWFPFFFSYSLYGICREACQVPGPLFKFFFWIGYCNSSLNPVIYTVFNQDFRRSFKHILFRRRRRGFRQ

[7] = blockers of RIG-like receptor reporter activation – cell-based, Sendai virus stimulus, luciferase, 10K MLSCN set, TLR/RLR signaling modifier project, primary screen (AID 602276;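 active = inhibition at or above 50% at 10 µM; inactive = inhibition below 50%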;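 also: firefly luciferase from ISG56 promoter only with Renilla not read in this screen; 0% = Sendai virus plus DMSO and 100% = medium plus DMSO without virus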); details: HEK293 RL24 IRF3 luciferase reporter, at 10 µM, stronger effect = higher value
[8] = TLR3 IRF3 reporter activation blockers – cell-based, poly I:C stimulus, luciferase, 10K MLSCN set, primary screen (AID 602277); details: HEK293-TLR3 RL24 IRF3 luciferase reporter, at 10 µM, stronger effect = higher value

SMILES	cell count [1]	inhibition [1]	inhibition of aggregation [2]	nuclei count [2] [%]	inhibition [3]	nuclei count [3] [%]	fluorescence slope [4]	NADPH fluorescence slope [5]	slope [6]	inhibition [7]	inhibition [8]
CCN1CCN(c2nc(C)nc3c2sc(=S)n3C)CC1	640	-4.8% (inactive)	7.2% (inactive)	82.9	-24.6% (inactive)	109	-0.587 (inactive)	-2.8e-05 (inactive)	0.00433 (inactive)	-3.52% (inactive)	18% (inactive)
CC1Cc2ccccc2N1C(=O)COC(=O)Cn1nnc(-c2ccccc2)n1 (stereo not drawn)	543	-9% (inactive)	-4.6% (inactive)	96.1	-39.7% (inactive)	123	-0.583 (inactive)	-4e-05 (inactive)	0.00555 (inactive)	11% (inactive)	34.2% (inactive)
Oc1ccc(C=Nc2cccc3ncccc23)c(O)c1	682	-40.5% (inactive)	-10% (inactive)	111	-138% (inactive)	118	-0.483 (inactive)	-2.5e-05 (inactive)	0.00472 (inactive)	11.3% (inactive)	17.3% (inactive)
Cn1c(=O)oc2cc(S(=O)(=O)NC3CCN(Cc4ccccc4)CC3)ccc21	621	-6.3% (inactive)	59.7% (active)	70.5	-37.9% (inactive)	99.7	-0.57 (inactive)	1.4e-06 (inactive)	0.0068 (inactive)	10.4% (inactive)	33.8% (inactive)
CCn1c(SCC(=O)Nc2nc(C)cs2)nnc1-c1ccco1	339	0.4% (inactive)	-8.5% (inactive)	114	-93.6% (inactive)	114	-0.316 (inactive)	-2.7e-05 (inactive)	0.00755 (inactive)	8.27% (inactive)	23.4% (inactive)
CCCCOC(=O)c1cccc(NC(=O)CC)c1	667	-22.3% (inactive)	-8.8% (inactive)	97.1	16.4% (inactive)	110	-0.557 (inactive)	4e-05 (inactive)	0.00523 (inactive)	-34.7% (inactive)	-123% (inactive)
O=C(Nc1ccc(N2CCCC2)cc1)c1ccc(Br)o1	303	-8.4% (inactive)	36.8% (inactive)	94.4	-59.6% (inactive)	94.7	-0.398 (inactive)	-6.5e-05 (inactive)	0.00868 (inactive)	-34% (inactive)	-152% (inactive)
Cc1ccc(S(=O)(=O)C2(C(=O)NC3CCCC3)CC2)cc1	463	-4.2% (inactive)	-10.8% (inactive)	110	-58.4% (inactive)	115	-0.602 (inactive)	1.6e-05 (inactive)	0.00643 (inactive)	13.7% (inactive)	36.5% (inactive)
Cc1cc(C)c2cc3c(ccn3C3OC[C@H](O)[C@H](O)[C@H]3O)cc2n1 (stereo partly drawn)	699	-21.8% (inactive)	-19.6% (inactive)	121	-106% (inactive)	95.9	-0.0157 (active)	-2.8e-05 (inactive)	0.002 (inactive)	15.4% (inactive)	27.3% (inactive)
CCCN(CCC)C(=O)C1CCN(c2cc(C)nc3c(-c4ccc(OC)c(OC)c4)c(C)nn23)CC1	651	6.6% (inactive)	-2.4% (inactive)	91.7	-68.7% (inactive)	124	-0.492 (inactive)	-2.2e-05 (inactive)	0.00708 (inactive)	4.7% (inactive)	7.43% (inactive)
CCOC(=O)N1CCN(Cc2ccccc2F)CC1	485	-3.8% (inactive)	15.1% (inactive)	91.4	-26% (inactive)	91.5	-0.581 (inactive)	-2e-05 (inactive)	0.00418 (inactive)	12.5% (inactive)	13.4% (inactive)
Cn1cccc1Cc1nnc(SCC(N)=O)n1-c1ccc(F)cc1	845	4.6% (inactive)	15.1% (inactive)	102	-106% (inactive)	125	-0.569 (inactive)	-3.1e-05 (inactive)	0.00615 (inactive)	10.4% (inactive)	24.3% (inactive)
O=C(C1COc2ccccc2O1)N1CCCC1 (stereo not drawn)	283	-8.4% (inactive)	32.8% (active)	83.7	-72.5% (inactive)	99.2	-0.332 (inactive)	1.7e-05 (inactive)	0.0093 (inactive)	-11.4% (inactive)	3.67% (inactive)
CCN(C(C)=O)c1nnc(CSc2nc3ccccc3s2)s1	531	-15.2% (inactive)	10.2% (inactive)	96.4	-11.6% (inactive)	119	-0.475 (inactive)	2.8e-05 (inactive)	0.00523 (inactive)	-76.7% (inactive)	-233% (inactive)
NS(=O)(=O)c1ccc(CCNC(=O)CCC2COc3ccccc3O2)cc1 (stereo not drawn)	535	-8.3% (inactive)	-5.3% (inactive)	98.4	-20.9% (inactive)	90.3	-0.564 (inactive)	3.4e-06 (inactive)	0.00562 (inactive)	15.7% (inactive)	18.3% (inactive)
O=C(NCCSc1c[nH]c2ccccc12)c1ccco1	686	-2.4% (inactive)	-13.1% (inactive)	108	-15.8% (inactive)	116	-0.562 (inactive)	-4e-05 (inactive)	0.00591 (inactive)	10.1% (inactive)	32.9% (inactive)
COC(=O)c1cc2ccsc2n1CC(=O)N(C)c1ccccc1	623	-15.1% (inactive)	-8.1% (inactive)	117	-29.3% (inactive)	92.2	-0.261 (inactive)	4.1e-06 (inactive)	0.00481 (inactive)	13.3% (inactive)	22.7% (inactive)
COc1ccccc1NC(=O)CSc1nnc(-c2ccncc2)o1	469	5.3% (inactive)	-7.5% (inactive)	110	-23.6% (inactive)	117	-0.506 (inactive)	1.9e-05 (inactive)	0.00395 (inactive)	-2.18% (inactive)	-9.84% (inactive)
CC(C)N(O)C(=O)NC(C)(C)C	496	9.4% (inactive)	-1.8% (inactive)	106	42.3% (inactive)	103	-0.494 (inactive)	-2.2e-05 (inactive)	0.00463 (inactive)	17.4% (inactive)	15% (inactive)
O=C(NCc1ccccc1)N[C@@H](Cc1ccccc1)C(=O)O	666	6.9% (inactive)	-0.3% (inactive)	116	4.5% (inactive)	111	-0.43 (inactive)	-4.1e-05 (inactive)	0.00384 (inactive)	10.6% (inactive)	33.8% (inactive)
CC(C)(C)NC(=O)CC(CC(=O)O)c1ccccc1 (stereo not drawn)	584	2.9% (inactive)	-4.2% (inactive)	85.7	-30.6% (inactive)	109	-0.539 (inactive)	-3.4e-05 (inactive)	0.008 (inactive)	12.7% (inactive)	37.3% (inactive)
CCc1c(C(=O)Nc2ncn(Cc3cccc(C)c3)n2)csc1C	630	1.2% (inactive)	2% (inactive)	97.3	-66.7% (inactive)	110	-0.343 (inactive)	-4.3e-05 (inactive)	0.00495 (inactive)	7.43% (inactive)	15.5% (inactive)
NC(=O)C1(N2CCCCC2)CCN(C(=O)Nc2ccccc2C(F)(F)F)CC1	312	-3.2% (inactive)	14.4% (inactive)	91.9	-133% (inactive)	142	-0.445 (inactive)	6.2e-06 (inactive)	0.00567 (inactive)	11.1% (inactive)	31.2% (inactive)
O=C(Cn1c(C(=O)NCC2CCCO2)cc2sccc21)c1ccccc1 (stereo not drawn)	280	-13.4% (inactive)	20.2% (inactive)	80	-77.7% (inactive)	99.3	-0.611 (inactive)	5.3e-06 (inactive)	0.00924 (inactive)	5.12% (inactive)	4.66% (inactive)
CCCCOc1ccc(-c2nnn(C(C)(C)C(=O)OC)n2)cc1	602	-6.3% (inactive)	7% (inactive)	67.8	1.6% (inactive)	102	-0.502 (inactive)	-0.00029 (active)	0.0068 (inactive)	-33.8% (inactive)	-125% (inactive)
O=C(COc1ccccc1)Nc1ccccc1N1CCN(c2ccccc2)CC1	672	10.8% (inactive)	-7.4% (inactive)	84.2	-71.5% (inactive)	110	-0.609 (inactive)	-3.5e-05 (inactive)	0.00412 (inactive)	16.7% (inactive)	3.18% (inactive)
CCN(CC)c1nc2cc(OC)ccc2cc1C#N	386	-7.8% (inactive)	8.6% (inactive)	101	-50.8% (inactive)	114	-0.584 (inactive)	-6.9e-06 (inactive)	0.00563 (inactive)	12.7% (inactive)	41% (inactive)
Cc1cccc2c1N(CC(=O)OC(C)C)C(=O)C2=O	854	0% (inactive)	-1.4% (inactive)	105	-67.4% (inactive)	121	-0.612 (inactive)	-6.4e-06 (inactive)	0.00621 (inactive)	-2.09% (inactive)	29% (inactive)
